Bioassay records (PubChem BioAssay)
CF NFkB block: cystic fibrosis NF-kB activation inhibition; KKLEB NF-kB-GFP reporter, PAF-induced, GFP fluorescence overnight; inhibition, % at 5 µM; 0.86% of 360,000 active; AID 588850;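 active means at least 50% inhibition at 5 µM, scaled per plate between neutral and stimulator controls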;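 further: PAF is a Pseudomonas aeruginosa culture filtrate used as stimulus; plate controls were PAF-stimulated DMSO wells for no effect and unstimulated DMSO wells for full effect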
KKLEB cytotox: counter-screen for CF NF-kB inhibitors: cytotoxicity; KKLEB CF airway cells viability, ATPlite luminescence, overnight; stronger effect = lower value; cells stimulated with P. aeruginosa culture filtrate; activity change (cytotoxicity), % at 5 µM; 0.36% of 360,000 active; AID 602141;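 active means corrected activity change at or below -50% at 5 µM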
TWEAK Fn14 block: inhibitors of TWEAK-Fn14 interaction signaling; TWEAK-stimulated Fn14 reporter cells, luciferase luminescence, 8 h; inhibition, % at 10 µM; 2% of 360,000 active; AID 1159606; in the data active means inhibition above about 50%
EWS-Fli inh: blocks EWS/Fli oncoprotein-driven transcription | A673 NR0B1-luciferase reporter, viability-normalised | inhibition, % at 12.6 µM | 0.67% of 350,000 active | AID 651661;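 active means mean inhibition of at least 50% after viability correction, with every replicate also passing that limit; inconclusive means mean reaches 50% but only one of two replicates passes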;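 further: firefly luciferase signal divided by Alamar Blue viability fluorescence both relative to DMSO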
LGR2 inh: blocks bursicon-induced cAMP signaling via Drosophila LGR2; HEK293 LGR2, CRE-luciferase, bursicon-stimulated, 4 h; inhibition, % at 9.99 µM; 0.35% of 380,000 active; AID 720647;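 active means drop in luminescence signal, shown as inhibition above about 50% in the replicate tests, limit read from the data, passing the limit was not always enough; inconclusive means probably only some replicates passing the limit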;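 further: agonist challenge used bursicon conditioned medium at about half maximal strength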
TROY signal inh: blocks TROY-dependent signaling in reporter cells | 0.98% of 360,000 active | Q293 LMP1-TROYcd NF-kB luciferase reporter, 4 h | inhibition, % at 10 µM | AID 1347056;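 active means compounds whose plate-normalised and pattern-corrected inhibition of the luciferase reporter signal at the single screening dose is 50% or more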
Active calls of the source: *; ? = inconclusive; · = not tested or not shown. This is a sample that favours compounds with a hit; in the whole collection about 2.6% have one here.

SMILES | CF NFkB block | KKLEB cytotox | TWEAK Fn14 block | EWS-Fli inh | LGR2 inh | TROY signal inh
COc1ccc2c3c(n(C)c2c1)[C@H](CO)N(C(=O)CN1CCOCC1)CC31CCN(C)CC1 | · | · | · | -2.6 | -6.4 | ·
C/C=C/c1cnc2c(c1)C(=O)N([C@H](C)CO)C[C@H](C)[C@H](CN(C)C(=O)Nc1ccc(OC)cc1)O2 | · | · | · | -6.7 | 2.5 | ·
Cc1cc(Br)cn2c(Cc3ccccc3)c(-c3ccco3)nc12 | 34.8 | -21.6 | 84.6* | 6.2 | 4.5 | 6.2
COc1ccc(N2CCN(C(=O)CSc3ncccc3-c3nc4ccccc4[nH]3)CC2)cc1 | -18.8 | 9.3 | 32.3 | -25.9 | -11.1 | 4.3
O=C(N/N=C/c1ccccc1O)NC12CC3CC(CC(C3)C1)C2 | -0.7 | 15.4 | -9.8 | -63.8 | -68.1 | 2.0
NC(=O)c1nsc(C(=O)N(c2ccccc2F)C(C(=O)NCc2ccccc2)c2ccc(O)cc2)c1N (stereo not given) | 90.5* | -54.4* | 22.7 | 36.4 | 23.9 | 13.1
O=C(C[C@H]1CC[C@@H]2[C@H](COC[C@H](O)CN2Cc2ccc(Oc3ccccc3)cc2)O1)Nc1nccs1 | · | · | · | 4.7 | -9.5 | ·
O=C(OCC(=O)N1CCN(c2ccccc2)CC1)C1=COCCO1 | 5.1 | 2.5 | -5.9 | · | · | 1.6
Cc1cccc(Cc2cnc(N3C(=N)SC(C)C3=O)s2)c1 (stereo not given) | 0.1 | 7.1 | -27.1 | -2.7 | 3.3 | 67.4*
CCn1c(/N=C/c2ccccc2NS(=O)(=O)c2ccc(C)cc2)nc2ccccc21 | 61.0* | -16.2 | 26.8 | · | · | 3.5
O=C(CCNC(=O)c1ccccc1Cl)NCCc1ccc(Cl)cc1 | 6.8 | 4.4 | 14.0 | 8.9 | -5.3 | 6.1
COCc1cc(CN2CCN(Cc3ccsc3)C(CCO)C2)ccc1OC (stereo not given) | -4.6 | 15.7 | 19.5 | 0.1 | 1.9 | 2.7
CC(=O)Nc1ccc(Nc2nc(-c3c(C)nc4ccccn34)cs2)cc1 | -2.8 | 9.4 | 12.7 | 56.7* | 3.8 | 7.4
COc1c2c(cc3oc(=O)c4c5ccc(O)cc5oc4c13)OC(C)(C)CC2 | 0.9 | -19.6 | 76.7* | -76.9 | -16.4 | 76.7*
Nc1c(NC(=O)CC[n+]2ccccc2)cccc1[N+](=O)[O-] | 8.6 | 0.7 | 52.1* | -10.6 | · | 45.8
CC(C)(C)OC(=O)NCCCCCc1cn([C@@H](CO)C(=O)NCCCCCCCCCCC(=O)N2CCN(C(=O)OC(C)(C)C)CC2)nn1 | 8.3 | 4.9 | 103.3* | 14.7 | · | 73.3*
COc1ccc(N(/N=C2\Sc3ccccc3C2=O)C(C)=O)cc1 | 5.8 | -8.6 | 1.8 | · | -71.3 | 9.4
CCOc1ccc(/C=N/n2cnnc2)cc1 | 2.6 | 9.2 | -13.4 | · | · | 10.6
Cc1c(/C=N/NC(=O)c2ccc(O)cc2)c2ccccn2c1C(=O)c1ccc(F)cc1 | -1.9 | -4.2 | 53.6* | · | 9.1 | -4.0
Cc1ccccc1S(=O)(=O)NCC[C@H]1CC[C@@H](NC(=O)Nc2cccc(F)c2)[C@@H](CO)O1 | · | · | · | 6.6 | 9.1 | ·
C[C@H]1CN([C@@H](C)CO)C(=O)Cc2cc(NS(=O)(=O)c3cccs3)ccc2O[C@H]1CN(C)C(=O)NC1CCCCC1 | · | · | · | -4.7 | 2.0 | ·
O=C(NC(=O)c1ccccc1)Nc1ccccn1 | 12.0 | -21.5 | 94.8* | · | 88.6* | 72.9*
O=C(NC(=S)Nc1ccc(F)cc1)c1ccc2c(c1)OCCO2 | -1.7 | -17.8 | 42.1 | -19.1 | -37.5 | 45.4
Cc1cc2c(=O)oc(-c3ccc(Br)cc3)nc2s1 | 17.7 | -13.0 | 39.1 | -44.9 | 1.0 | -43.1
Cc1noc(C)c1S(=O)(=O)Nc1ccc2c(c1)C(=O)N([C@H](C)CO)C[C@H](C)[C@@H](CN(C)C(=O)C1CCCCC1)OCCCC[C@@H](C)O2 | · | · | · | -2.8 | -8.3 | ·
SMILES | CF NFkB block | KKLEB cytotox | TWEAK Fn14 block | EWS-Fli inh | LGR2 inh | TROY signal inh
Cc1cccc(N=Nc2ccc(O)c3ncccc23)c1 | -4.3 | 2.8 | 90.1* | · | 16.7 | -36.5
COc1ccc(/C=N/Nc2nc(C)c([N+](=O)[O-])c(N(C)c3ccccc3)n2)cc1OC | 0.1 | 7.4 | 81.5* | · | · | ·
Oc1ccc(Nc2nc3ccccc3nc2Nc2ccc(O)cc2)cc1 | 21.1 | -5.9 | 76.1* | · | · | -37.4
COc1ccc(Cc2nn3c(-c4ccccc4Br)nnc3s2)cc1 | 52.8* | -8.5 | -50.9 | · | -1.4 | 3.0
O=C(c1cccnc1)N1CC2(C1)[C@H](c1ccccc1)[C@@H](CO)N2Cc1ccccc1 | · | · | · | 1.3 | -29.0 | ·
O=C(N/N=C/c1sc(N2CCOCC2)nc1-c1ccccc1)c1cccc(S(=O)(=O)N2CCCC2)c1 | -26.1 | 5.2 | 51.0* | 20.3 | · | 9.9
CN1CCN(c2nc(-c3ccc(C(C)(C)C)cc3)nc3ccccc23)CC1 | 20.8 | -37.7 | 84.6* | 45.5 | -24.5 | 77.8*
CCCNC(=O)N(C)C[C@@H]1Oc2ncc(-c3ccc(F)cc3)cc2C(=O)N([C@H](C)CO)C[C@@H]1C | · | · | · | -3.3 | 13.9 | ·
Cc1cc(C)c(C)c(OCCn2ccnc2)c1 | -10.4 | 5.2 | 111.2* | 20.2 | -11.7 | 20.4
COC(=O)c1cc(C(=O)N2CCN(c3cccc(C)c3C)CC2)cc([N+](=O)[O-])c1 | 15.4 | -19.3 | 1.6 | 56.1* | 13.6 | 1.6
CNC[C@H]1OCCCC[C@@H](C)Oc2ccc(NS(=O)(=O)c3cn(C)cn3)cc2C(=O)N([C@@H](C)CO)C[C@@H]1C | · | · | · | -1.9 | 0.2 | ·
O=C(/C=C/Nc1ccc(Br)cc1F)c1ccccc1 | 2.2 | -77.9* | 86.2* | 74.3* | · | 76.0*
C[C@@H]1CN([C@@H](C)CO)C(=O)c2cc(C#CC3CC3)cnc2O[C@@H]1CN(C)C(=O)Nc1ccccc1 | · | · | · | 1.2 | -16.9 | ·
CCNc1nc(NCC)nc(N(C#N)C(C)C)n1 | 36.0 | -10.9 | 76.1* | -4.0 | -49.0 | -7.1
Cc1ccc(S(=O)(=O)N[C@H]2CC[C@H](CC(=O)NCCN3CCCCC3)O[C@@H]2CO)cc1 | · | · | · | -0.5 | 5.2 | ·
C[C@@H]1CN([C@H](C)CO)C(=O)Cc2cc(NS(=O)(=O)c3ccc(F)cc3)ccc2O[C@H]1CN(C)C(=O)Nc1ccccc1 | · | · | · | 0.9 | 0.9 | ·
COc1ccc(C(=O)Nn2c(SCc3cccc([N+](=O)[O-])c3)nc3ccccc3c2=O)cc1 | 1.3 | 10.1 | 78.7* | · | 12.7 | 76.4*
COc1ccccc1-c1cc(C(F)(F)F)nc(S(=O)(=O)CCCC(=O)N2CCOCC2)n1 | 89.5* | -78.9* | 38.1 | · | · | 57.7*
Cc1ccccc1-n1nnnc1SCC(N)=O | -8.0 | 8.6 | 1.5 | · | -5.3 | -8.5
C[C@H]1CCCCO[C@H](CN(C)Cc2ccccc2)[C@@H](C)CN([C@@H](C)CO)C(=O)c2cc(NS(=O)(=O)c3cn(C)cn3)ccc2O1 | · | · | · | 3.9 | -6.0 | ·
COc1ccc(C(=O)N2CC3(C)CC2CC(C)(C)C3)cc1 (stereo not given) | -10.0 | 3.7 | 6.1 | · | · | 66.0*
COc1cc(NC(=O)c2ccccc2Cl)c2ncccc2c1 | 17.8 | 2.4 | 0.0 | 57.6* | -11.7 | 20.5
